This passage reports survival results from PubChem BioAssay AID463173 (ICCB-Longwood Screening Facility, Harvard Medical School, 2010).

Out of some 52,000 compounds screened, about 4,300 (8.3%) were called active. This is one part of a sample in which actives are shown more often than they occur. Cut-off read from the data, not from the text of the source: active = survival mostly below about 52% (no sharp cut-off); inactive = mostly above about 56%.

This assay has as its system DeltatarO mutant. Briefly: growth inhibition of S. aureus wild type versus tarO mutant, primary screen, teichoic acid synthesis inhibitors, RN4220, OD600 (AID 463173). Conditions: OD600, 18 h, active compounds read low, screened at 18.75 µg/mL (by protocol).
On to `O=C(Nc1ccccc1Cl)N1CCc2ccccc2C1`, for which the survival was 91% (inactive).

As to `COc1ccc(-c2nc(Cn3c(SCc4ccc(C)cc4)nc4cccnc43)c(C)o2)cc1OC`, the survival is 113% (inactive).

In the case of `CCN(C(=O)Cn1c(=O)oc2cc(Cl)ccc21)c1cccc(C(F)(F)F)c1`, the survival is 67% (inactive).

`COc1ccc(-c2c3c(=O)n(C)c(=O)n(C)c3c3c(-c4ccc(C)cc4)nc4ccccc4n23)cc1`: the survival is 82% (inactive).

For `CCOC(=O)CCc1c(C)nc2c(-c3ccccc3)c(C)[nH]n2c1=O`, the survival is 87% (inactive).

For the compound `Cc1ccsc1CN(C(=O)COc1ccc(Cl)cc1)C1CCS(=O)(=O)C1` (configuration not stated), the survival was 86% (inactive).

Take `Cc1ccc(C)c(Cn2c(SCC(=O)NCc3ccccc3)nc3ccccc32)c1`: the survival was 73% (inactive).

As to `CCCOc1ccc(CC2C(=O)Nc3ccc(Br)cc32)cc1` (configuration not stated), the survival is 0% (active).

As for `COCCCn1c(SCC(=O)Nc2ccc(F)cc2)nc2c(sc3ccccc32)c1=O`, the survival was 81% (inactive).

For `COc1cccc(-c2ccc3c(N)c(C(=O)Nc4cc(C(F)(F)F)ccc4OC)sc3n2)c1`, the survival was 89% (inactive).

Regarding `COc1ccc(CCNC(=O)c2cc(=O)c3c(C)cc(C)cc3o2)cc1OC`, the survival is 57% (inactive).

For the compound `COc1ccc(CCNc2nc(-c3ccccc3OC)cc(C(F)(F)F)n2)cc1OC`, the survival was -8% (active).

In the case of `COc1ccccc1N1CCN(C(=O)CCS(=O)(=O)c2cc(Br)cc3c2N(C(C)=O)CC3)CC1`, the survival is 53% (inactive).

Take `Cc1ccc(O)c(-c2n[nH]c3c2C(c2ccc(F)cc2)N(Cc2ccco2)C3=O)c1` (configuration not stated): the survival was 2% (active).

Take `CCOc1ccc(-c2cc(C)n3nc(C(=O)Nc4cc(Cl)ccc4O)cc3n2)cc1`: the survival is 62% (inactive).

As to `O=C(CNC(=O)c1ccc(Cl)cc1)OCc1cc(=O)n2nc(C3CCCCC3)sc2n1`, the survival was 90% (inactive).

With `O=C(CSc1nc2c([nH]c3ccccc32)c(=O)n1-c1ccc(F)cc1)Nc1ccc2c(c1)OCO2`, the survival is 58% (inactive).

In the case of `COc1ccc(Cn2c(=O)c3oc4ccccc4c3n(Cc3cccc(C)c3)c2=O)cc1`, the survival is 64% (inactive).

As for `Cn1c(=O)nc2n(-c3ccc(Cl)c(Cl)c3)c3cc(Cl)ccc3cc-2c1=O`, the survival is 87% (inactive).

Take `Cc1c2cnn(-c3ccccc3)c(=O)c2c(C)n1CCCC(=O)Nc1ccc(F)cc1F`: the survival is 72% (inactive).

As for `O=C(c1cccc(F)c1)N1CCN(C(=O)c2cccc3ccccc23)CC1`, the survival was 92% (inactive).

Turning to `CCOC(=O)c1c(NC(=O)c2ccc(C)c(C)c2)sc2c1CCCCC2`, the survival is 2% (active).

Take `CCc1ccc2[nH]c(=O)c(CN(CCCN3CCOCC3)C(=S)NC)cc2c1`: the survival was 88% (inactive).

As to `CCCC(=O)N(c1ccc2oc(-c3ccccc3)c(C(=O)OCC)c2c1)S(=O)(=O)c1ccc(C)cc1`, the survival is 140% (inactive).

Consider `Nc1ccc2c(c1)OC1(CCCCC1)O2`, for which the survival was 55% (active).

For the compound `CCc1cc2c(cc3c(=O)n(CC(=O)NC4CCC(C)CC4)nc(CC)n32)s1` (configuration not stated), the survival was 115% (inactive).

Take `CCOC(=O)c1ccc(N2C(=O)c3n[nH]c(-c4cccs4)c3C2c2ccc(C(C)C)cc2)cc1` (configuration not stated): the survival is 104% (inactive).

As to `Cc1ccnc(NC(c2ccccc2F)c2ccc3cccnc3c2O)c1` (configuration not stated), the survival is -1% (active).

Turning to `Cc1cc(N2CCCCC2)nc2ccc(NC(=O)c3cccc(F)c3)cc12`, the survival is 83% (inactive).

Turning to `O=C(c1cccs1)N1CCCc2cc(NS(=O)(=O)c3cc(F)ccc3F)ccc21`, the survival is 73% (inactive).

Turning to `CC(=O)Nc1ccc(S(=O)(=O)N2CCC(C)CC2)cc1`, the survival is 96% (inactive).

In the case of `O=C1CC(c2ccccc2)Cc2[nH]c(=O)c(C(=O)Nc3ccc(F)cc3)cc21` (configuration not stated), the survival is 101% (inactive).

For the compound `CCc1cccc(NC(=O)CSc2ncc3c(n2)-c2ccc(Cl)cc2N(Cc2ccccc2)S3(=O)=O)c1`, the survival is 92% (inactive).

Regarding `COc1ccc2nc(SCC(=O)NC3CCCCC3C)c(C#N)cc2c1` (configuration not stated), the survival is 89% (inactive).

For `COc1ccc(NC(=O)Cn2c(=O)n(-c3ccc(C)c(C)c3)c(=O)c3c(C)c(C)sc32)cc1`, the survival is 139% (inactive).

As for `COCCNC(=O)N1c2ccccc2Sc2ccccc21`, the survival was 83% (inactive).

`O=C(COc1ccccc1Cl)Nc1cc(-c2ccccc2F)nn1-c1ccccc1`: the survival was 91% (inactive).

For `Cn1c(SCC(=O)Nc2ccccc2F)nc2c([nH]c3ccccc32)c1=O`, the survival was 115% (inactive).

As for `CCN(C(=O)Cc1ccccc1OC)c1nnc(-c2ccncc2)s1`, the survival is 70% (inactive).

As for `Cc1ccc(Cl)c2c1N[C@@H](c1ccc(C(=O)O)cc1)[C@H]1CC=C[C@@H]21`, the survival is -10% (active).

For `Cc1ccc(CC(=O)NCc2nc(-c3cccc(C)c3)no2)cc1`, the survival was 69% (inactive).

On to `CCc1ccccc1N(CC)C(=O)c1cc2c(s1)-c1ccccc1OC2`, for which the survival is -5% (active).

For the compound `COc1ccc(C(=O)Nc2nc3c(s2)CCCC3)cc1Cl`, the survival was 53% (inactive).

In the case of `CCCSCCCNC(=O)C1CCN(C(=O)c2cc3sccc3n2C)CC1`, the survival was 109% (inactive).

As to `CCc1ccc(-c2cn3c(n2)sc2cc(C(=O)NCCCc4ccccc4)ccc23)cc1`, the survival is 70% (inactive).

`Cc1cc(C)cc(N2CCn3c2nc2c3c(=O)n(CCCc3ccccc3)c(=O)n2C)c1`: the survival is 67% (inactive).

On to `O=C(CCC1N=C2c3ccccc3N=C(SCc3ccc(Cl)cc3)N2C1=O)NCCc1ccccc1` (configuration not stated), for which the survival was 90% (inactive).

`CCc1ccc(-c2nn(CC(=O)Nc3ccccc3C)c3c2cnc2ccc(C)cc23)cc1`: the survival was 70% (inactive).

For the compound `Cc1cc(Br)cc2c1N(Cc1ccccc1OC(C)C)C(=O)C2=O`, the survival was 22% (active).

As to `Cc1ccc(C(=O)/C=C/c2cn(CC(O)CN3CCCCCC3)c3ccccc23)cc1` (configuration not stated), the survival was 12% (active).

Turning to `CC(C)CCn1c(SCc2cccc(F)c2)nc2ccsc2c1=O`, the survival is 87% (inactive).

Take `CCc1ccc(-n2nc(CO)c(C(=O)NCCCc3ccccc3)n2)cc1`: the survival is 95% (inactive).

In the case of `c1ccc(-c2cnnn2-c2ccccc2)cc1`, the survival is 87% (inactive).

`Cc1ccc(CSc2oc(-c3ccco3)nc2S(=O)(=O)c2ccc(Br)cc2)cc1`: the survival was 56% (inactive).

For `CCCCNC(=O)c1cnc2c(-c3ccc(OCC)c(OCC)c3)c(C)nn2c1-c1ccccc1`, the survival is 73% (inactive).

Consider `CCOc1ccccc1NC(=O)COc1ccc(S(=O)(=O)NC2CCCCC2)cc1`, for which the survival was 48% (active).

Take `CCOc1ccc(NC(=O)c2sc3nc4c(c(-c5ccccc5)c3c2N)C(=O)CC(C)(C)C4)cc1`: the survival was 49% (inactive).

Turning to `O=C1CC(c2nc(-c3ccccc3)no2)CN1c1ccc2c(c1)OCCO2` (configuration not stated), the survival is 93% (inactive).

As for `COc1ccc(-c2nc3sc(CCNS(=O)(=O)c4ccccc4)c(C)n3n2)cc1`, the survival is 64% (inactive).

`COC(=O)C1=CN(CCCN2CCCC2=O)C=C(C(=O)OC)C1c1cccs1`: the survival was 77% (inactive).

Regarding `Cc1ccc2[nH]cc(S(=O)(=O)c3ccc(C)c(C)c3)c(=O)c2c1`, the survival is 81% (inactive).

Regarding `CCCOc1ccc(-c2nc(SC)[nH]c(=O)c2C#N)cc1OC`, the survival was 79% (inactive).

Regarding `COc1ccc(CCNC(=O)c2ccc3c(c2)CCN3S(=O)(=O)c2ccccc2)cc1`, the survival is 44% (active).

With `COCCc1nn2c(=O)cc(COC(=O)c3ccco3)nc2s1`, the survival is 92% (inactive).

For `O=C(c1ccc(-n2cnnn2)cc1)N(C1CCCCC1)C1CCCCC1`, the survival is 93% (inactive).

Turning to `Cn1c(=O)c2c(ncn2CC(=O)Nc2cccc(C(F)(F)F)c2)n(C)c1=O`, the survival was 71% (inactive).

`CCCn1c(=S)[nH]c2c1c(=O)[nH]c(=O)n2C`: the survival is 66% (inactive).

Consider `CC1=C(C(=O)Nc2ccccc2)C(c2cccnc2)n2nc(SCc3ccccc3Cl)nc2N1` (configuration not stated), for which the survival was 179% (inactive).

For the compound `COCCNc1cc(N2CCN(C3CCCCC3)CC2)c2noc3c2c1C(=O)c1ccccc1-3`, the survival is 57% (inactive).

`COC(=O)c1cc(C)nc2c1c(=O)nc(SCc1cccc(C)c1)n2C1CC1`: the survival is 78% (inactive).

Take `Nc1nn(-c2ccccc2)nc1NC=O`: the survival was 95% (inactive).

`COc1cccc(C(=O)Nc2ccc(-c3nc4ccc(C)cc4s3)cc2)c1OC`: the survival is 49% (inactive).

As to `CC1CCc2onc(C(=O)Nc3ccc(Cl)cc3)c2C1` (configuration not stated), the survival is 75% (inactive).

As to `Cc1ccccc1OCc1cc(=O)n2c(-c3ccccc3)csc2n1`, the survival is 69% (inactive).

As for `CCN(CC)CC(=O)N1CCCC1=O`, the survival is 100% (inactive).

For `Cc1ccc2nc(SCc3nc(-c4ccccc4C)no3)[nH]c2c1`, the survival was 25% (active).

Turning to `CCc1ccc2nc(N(Cc3cccnc3)C(C)=O)sc2c1`, the survival is 91% (inactive).

As for `CCN(CC)c1ccc2cc(-c3nc(-c4ccccc4F)no3)c(=O)oc2c1`, the survival was 101% (inactive).

For the compound `CCOC(=O)c1c(NC(=O)c2nc(S(C)(=O)=O)ncc2Cl)sc(C(C)=O)c1C`, the survival was 6% (active).

Regarding `CCc1cccc(NC(=O)Cn2nc(-c3ccc(OC)cc3)ccc2=O)c1`, the survival is 83% (inactive).

On to `CCOC(=O)c1c(NC(=O)c2ccc(S(=O)(=O)N(CC(C)C)CC(C)C)cc2)sc2c1CCN(C(=O)OCC)C2`, for which the survival was 124% (inactive).

With `CCC(CC)C(=O)N1CCN(Cc2ccccc2)CC1`, the survival is 94% (inactive).

As to `CC1CCN(C(=O)CSc2nc3c([nH]c4ccccc43)c(=O)n2-c2ccccc2)CC1`, the survival was 75% (inactive).

For `CC(CNC(=O)c1ccc(Cn2c(=O)c3cccn3c3cccnc32)cc1)c1ccccc1` (configuration not stated), the survival was 41% (active).

As to `COC(=O)C1(C)NC(c2ccccc2C)C2C(=O)N(C)C(=O)C21` (configuration not stated), the survival is 54% (active).

Regarding `Cc1ccc(OCCSc2nc3ccccc3n2CC(=O)NC(C)C)cc1`, the survival was 52% (inactive).

As for `Cc1cccc(NC(=O)Cn2c(=O)sc3ccccc32)c1`, the survival was 109% (inactive).

`O=C(Cn1ncc2c3ccccc3n(Cc3cccc(Cl)c3)c2c1=O)Nc1ccc(F)cc1F`: the survival was 103% (inactive).

For `CCc1ccc(NC(=O)N2c3ccccc3Sc3ccccc32)cc1`, the survival was -2% (active).

As to `Clc1ccc(C(c2ccccc2)c2c[nH]c3ccccc23)s1` (configuration not stated), the survival was -3% (active).

In the case of `CCCOC(=O)c1ccc(NC(=O)Cc2csc(C)n2)cc1`, the survival is 105% (inactive).

On to `Cc1ccc(-c2nn(CC(=O)NCc3ccccc3)c3c2cnc2ccc(F)cc23)cc1C`, for which the survival is 75% (inactive).

Take `CCOc1ccc(CCNC(=O)c2ccc3c(c2)nc2n3CCOC2)cc1OCC`: the survival was 79% (inactive).

For the compound `CCOc1cc(OCC)cc(C(=O)Nc2cccc(-c3nc4ccccc4[nH]3)c2)c1`, the survival is 36% (active).

Regarding `CCN(CC)Cn1nc(-c2ccccc2Cl)oc1=S`, the survival is 77% (inactive).

As for `Cc1ccc(N(C)S(=O)(=O)c2ccc(-c3coc(C)n3)cc2)cc1`, the survival is 75% (inactive).

With `Cn1c(-c2cccc(Br)c2)cnc1NCc1cccc(F)c1`, the survival was 28% (active).

For the compound `COc1ccc(C(=O)Nc2nnc(S(=O)(=O)N(CC(C)C)c3ccccc3)s2)cc1`, the survival was 51% (inactive).

As for `COc1ccc(C2NCCS2)cc1` (configuration not stated), the survival was 65% (inactive).

Turning to `CCn1c(=O)c2cc(C(=O)NCCc3cccc(C)c3)sc2c2ccccc21`, the survival was 70% (inactive).

With `CCOc1ccc(NC(=O)Cn2c(=O)n(CC(=O)NCCc3ccccc3)c(=O)c3sccc32)cc1`, the survival was 71% (inactive).

Consider `CC(=O)Nc1ccc(S(=O)(=O)N2CCC(c3nnnn3-c3ccccc3)CC2)cc1`, for which the survival is 76% (inactive).
